Compound activity as filed in PubChem BioAssay.
The list is not random: actives were taken first. Their share in the collection is about 19%.
TDP1 cell CPT: DT40-hTDP1 cell growth loss with CPT; chicken DT40 Tdp1-/-;hTDP1 cells + 20 nM CPT, ATP luminescence, 48 h; 12% of 420,000 active; Potency, µM (top dose mostly 46.2 µM), for the others: top-dose activity change, negative = growth inhibition, usual class: inhibitors; also: potency is read from the fitted curve at half-maximal effect; nearly all actives have a fitted effect of over 55% in size
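Chicken DT40 Tdp1-/- cells complemented with human TDP1, 400 cells/well, exposed to compounds plus 20 nM camptothecin for at least 48 h at 37 C; viability read as ATP content by CellTiter-Glo luminescence.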
HT1080 IDH1KD tx: kills HT-1080 cells with IDH1 knockdown; HT-1080 IDH1 knockdown viability, ATP luminescence, 48 h; Potency, µM (series often up to 46.1 µM), without a hit: at the top dose activity, negative = toxicity, hits mostly cytotoxic; 2% of 360,000 active;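 also: potency is read from the fitted curve at half-maximal effect; 0% = DMSO wells and -100% = cell-free medium wells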
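Assay cells: HT-1080 with IDH1 knockdown, 750 per well, RPMI/5% FBS. Exposure: 48 h at 37 °C following 2 h pre-incubation. Read: CellTiter-Glo luminescence; fitted concentration-response, curve class assigned.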
HT1080-NT tox: kills 2HG-producing HT-1080-NT fibrosarcoma cells; Potency, µM (top dose mostly 46.1 µM), without a hit: top-dose activity, negative = less viability, usual class: cytotoxic; HT-1080-NT fibrosarcoma viability, CellTiter-Glo ATP luminescence, 48 h; 1.6% of 360,000 active;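 also: NT is the 2HG producing partner of a matched IDH1 knockdown line; potency is read from the fitted curve at half-maximal effect; 0% = DMSO-treated cells and -100% = media-only wells without cells; nearly all actives have a fitted effect of over 55% in size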
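Viability of the 2HG-overproducing fibrosarcoma line after 48 hours of compound exposure at 37 degrees C was determined by luminescence with CellTiter-Glo, and concentration-effect curves were then fitted and categorized.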
DT40 TDP1 no CPT: qHTS for Inhibitors of human tyrosyl-DNA phosphodiesterase 1 (TDP1): qHTS in cells in absence of CPT. DT40 Tdp1-/- hTDP1 cells, no CPT, ATP luminescence, 48 h. Potency, µM (titrated, usually from 46.2 µM), inactives show at the top dose activity change, negative = growth inhibition, most hits filed as inhibitors. 15% of 420,000 active. AID 686978, 2013; also: potency is read from the fitted curve at half-maximal effect; nearly all actives have a fitted effect of over 55% in size
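A cellular qHTS used chicken DT40 cells lacking endogenous Tdp1 but carrying stably transfected human TDP1. Compounds were applied without camptothecin, and cell growth kinetics were judged by ATP-dependent luminescence after ≥48 hr.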
IL-1B inflam inh: inhibitors of inflammasome signaling (IL-1 beta secretion); THP-1 LPS/ATP IL-1B secretion, AlphaLISA, 16 h; hits give low values; activity change, % at 57.5 µM; AID 743279; 4.7% of 360,000 active; in the data active = activity change below about -50%; inconclusive = mostly about -30% to -49%
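THP-1 cells pretreated 1 hr with compounds (up to 57.5 uM final), then stimulated with LPS (250 ng/mL final) plus ATP (1.25 mM final); secreted IL-1B measured by AlphaLISA after 16 hr, decreased signal indicating inhibition.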
* marks the source's active call; other numbers are inactive results; u = inconclusive; x = not tested or not shown; [ ] = dose if it differs, or a comment. Unless noted, calls follow the shape of the dose curve; as a rule, active = well fitted curve in the direction sought with a large enough effect; inconclusive = small, poorly fitted or top-dose-only effect, or another doubt; inactive = no such curve, though single readings can be large; an effect the other way counts as inactive or inconclusive. Unless noted, % is scaled to controls: 0 for no effect and ±100 for the full control effect.

SMILES	TDP1 cell CPT	HT1080 IDH1KD tx	HT1080-NT tox	DT40 TDP1 no CPT	IL-1B inflam inh
Cc1ccc(C)c(CC(=O)N2CCCC(c3cc(C(=O)Nc4ccccc4Cl)no3)C2)c1 (stereo not given)	u	-19.6%	-18.6%	u	0.0
Fc1cccc(CN2CCc3nc(Nc4ccc5c(c4)OCCO5)ncc3C2)c1F	u	x	x	25.9µM*	x
CCOC(=O)N1CCN(C(=O)/C=C/c2ccc(OC)c(OC)c2)CC1	2.9%	-0.6%	16.7%	2.8%	5.7
O=C(Nc1cc(Cl)cc(Cl)c1)C(NCCO)c1ccccc1 (stereo not given)	-2.0%	-4.8%	19.0%	u	4.5
CCOC(=O)c1ccc(CN(Cc2ccccc2C)S(=O)(=O)c2ccc(C(C)(C)C)cc2)cc1	u	x	x	18.4µM*	x
S=C(NCCc1ccccn1)Nc1cccc(Cl)c1	u	21.5%	16.7%	u	0.0
CC(C)c1csc(CN2CCC(C(=O)Nc3cccc(-c4ccco4)c3)CC2)n1	u	-14.5%	-5.2%	18.4µM*	-27.7
COc1ccc(NC(=O)CC2C(=O)N(C)C(=S)N2CCc2ccccc2)cc1 (stereo not given)	u	-10.7%	-8.3%	u	-23.0
CC1(C(=O)Nc2cccnc2)Cc2c(-c3cccc(C(F)(F)F)c3)ccnc2O1 (stereo not given)	16.4µM*	-3.1%	0.1%	23.1µM*	-4.2
O=C(O)CC/C=C\CC[C@H]1[C@@H](N2CCCCC2)[C@@H](O)C[C@@H]1OCc1ccc(-c2ccccc2)cc1	-0.9%	x	x	-2.0%	x
CCOC(=O)CN1C(=O)C(O)(C2CCc3ccccc3C2=O)c2ccccc21 (stereo not given)	u	16.7%	19.1%	u	24.9
Cc1ccc(CN2CCSc3ccc(C(=O)Nc4ccc(F)cc4F)cc32)cc1	16.4µM*	x	x	u	x
CC(C)c1ccc(C2c3c(-c4ccccc4O)n[nH]c3C(=O)N2CCc2ccccc2)cc1 (stereo not given)	u	x	x	11.6µM*	x
COc1cc(CCC(=O)NCc2ccc3c(c2)OCO3)cc(OC)c1OC	0.9%	7.9%	6.9%	-21.8%	42.1
NC(=O)C1CCCN(Cc2ccc3c(c2)CN(Cc2ccccc2)CCO3)C1 (stereo not given)	5.8%[9.04 µM]	x	x	-17.7%	x
CCn1c(C)c(C(=O)O)c2cc(OC)c3ccccc3c21	-20.4%	2.6%	3.2%	16.4%	19.2
CN1C(=O)C(CC(=O)Nc2ccc(F)cc2)N(Cc2ccco2)C1=S (stereo not given)	8.4%	22.0%	-4.7%	-13.6%	-6.6
COc1ccc(/C=N/Nc2nccnc2Cl)c(OC)c1	5.0%	-9.8%	-14.0%	-13.7%	-13.9
CCC(Oc1ccccc1C)C(=O)N1CCCN(C)CC1 (stereo not given)	24.0%	18.0%	7.2%	-0.2%	-17.9
NC(=O)c1cc(N2C(=O)C=CC2=O)ccc1Cl	13µM*	15.8µM*	u	16.4µM*	0.0
Nc1ccn([C@@H]2O[C@H](C(=O)N3CCN(c4ccc(Cl)cn4)CC3)[C@@H](O)[C@H]2O)c(=O)n1	1.0%	16.4%	28.8%	16.2%	-2.0
Cc1ccc(-c2c(C(=O)NCCc3ccccc3)oc(=O)c3ccccc23)cc1	14.6µM*	x	x	u	x
CCOc1ccc(/C=N/NC(=O)c2cc3c(OC)cc(OC)cc3[nH]2)cc1OC	13µM*	u	u	16.4µM*	u
O=C(NCc1cccs1)c1cc2c(s1)-c1ccccc1OC2	-8.3%	-2.4%	-3.1%	u	u
COc1ccc(CN2CC(C(=O)NCCCN3CCCC(C)C3)CC2=O)cc1 (stereo not given)	9.6%	10.8%	5.2%	18.2%	6.8
SMILES	TDP1 cell CPT	HT1080 IDH1KD tx	HT1080-NT tox	DT40 TDP1 no CPT	IL-1B inflam inh
O=C(/C=C/c1ccc(Cl)cc1)N1CCN(c2c(Cl)cccc2[N+](=O)[O-])CC1	u	-24.2%	-28.9%	14.6µM*	-75.7*
COc1cccc(/C=N/Nc2ncnc3c2[nH]c2ccc(C)cc23)c1OC	2.06µM*	-0.5%	-10.7%	5.8µM*	149.1
CN(C)Cc1csc(Nc2ccc(C(=O)c3ccccc3)cc2)n1	18.4µM*	-29.2%	-7.7%	u	-28.4
CCCCC(=NCCc1c(C)[nH]c2ccc(OC)cc12)C1=C(O)CC(c2ccccc2)CC1=O (stereo not given)	4.11µM*	2.31µM*	u	4.11µM*	9.4
COC(=O)c1nn(-c2ccc(OC)cc2)ccc1=O	7.1%	1.4%	2.3%	0.1%	-5.8
O=C(CSc1nnnn1-c1ccccc1)Nc1ccccc1	-1.2%	5.4%	9.8%	1.5%	-1.2
CCOC(=O)c1[nH]c(C)c(CCC(=O)Nc2ccccc2OCC)c1C	u	x	x	16.4µM*	x
O=c1c2c3c(sc2nc(NCCO)n1CCc1ccccc1)CCCCC3	5.8µM*	u	-28.4%	4.11µM*	-12.4
CCN(CC)C(=O)c1nc(-c2cccc3ccccc23)no1	u	-5.5%	-0.3%	16.4µM*	-1.3
O=[N+]([O-])c1ccc(N2CCN(C(=S)Nc3ccccc3)CC2)cc1	-20.4%	-6.1%	0.3%	u	9.6
COc1ccc(OC)c([N+](=O)[O-])c1C(N)=O	6.0%	7.2%	18.3%	6.1%	12.5
CCOC(=O)CN1C(=O)/C(=C/c2ccccc2Br)Oc2ccccc21	u	15.9%	24.2%	u	27.0
CCCN(CC1CC1)c1cc2c(c3c1ccn3C)C1CCC2O1 (stereo not given)	14.6µM*	-1.9%	-12.0%	10.3µM*	-4.0
N#C/C(=C(/O)C(Cl)(Cl)Cl)c1nc2ccccc2[nH]1	8.2µM*	-0.1%	-7.2%	9.2µM*	-6.9
COc1cc(/C=N/NC(=Nc2ccc(C)cc2)c2nc3ccccc3s2)ccc1O	14.1µM*	u	u	15.8µM*	-13.5
Cc1nc2ccc(Cl)cc2c(-c2ccccc2Cl)c1CC(=O)O	5.2%	-1.1%	-3.1%	-2.7%	35.8
O=C(Nc1ccc(N2CCCC2)cc1)c1ccc(Br)o1	u	11.9%	5.7%	u	-12.1
Cc1ccc(C(=O)NCCn2c(N)c(C#N)c3nc4ccccc4nc32)cc1	-7.3%	24.7%	7.5%	-15.9%	-1.2
